Among the test systems are NCI-H23 lung; NCI-H226 lung; NCI-H322M lung; HOP-62 NSCLC; NCI-H460 lung; HOP-92 NSCLC; NCI-H522 lung; A549/ATCC NSCLC; 786-0 renal; COLO 205 colon; DU-145 prostate; K-562 leukemia; MALME-3M melanoma; MDA-MB-231 breast; SF-268 CNS; SF-295 CNS; SF-539 CNS; M14 melanoma; RXF 393 renal.
Test in all cases: NCI-60 one-dose screen, 48 h (100 = growth as untreated, 0 = no growth, -100 = all killed)
Holding throughout (settings): 10 µM unless noted

Compounds without any hit were thinned out: in the full panel of roughly 83,000, 20% have a hit.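 Assay: single dose, 48 h. Readout: percent growth (0 = no net growth; negative = cell death). Active: <10.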 Unmarked numbers belong to inactive results. Activity calls are given as the source filed them.

Regarding `CO/C=C/C(=O)c1cc2cnc3c(=N)cc(NC(=O)C(C)C)c([nH]1)c23`, the growth in the assay on NCI-H23 lung is -11.9% (active); in the assay with NCI-H226 lung it was -40.3% (active); in the assay on NCI-H322M lung, -13.2% (active); in the assay on HOP-62 NSCLC, -18.7% (active); in the assay on NCI-H460 lung, 5.42% (active); in the assay with HOP-92 NSCLC, -16% (active). The growth with NCI-H522 lung is 23.8%; in the assay with A549/ATCC NSCLC, 19.3%; in the assay with 786-0 renal, -44.6% (active); in the assay on COLO 205 colon it was -33.8% (active); with DU-145 prostate, 4.45% (active); with K-562 leukemia it was 3.9% (active). Further, the growth is -77.5% (active) in the assay with MALME-3M melanoma; -31% (active) with MDA-MB-231 breast; -47.4% (active) with SF-268 CNS; -51.6% (active) in the assay on SF-295 CNS; -57% (active) with SF-539 CNS; -61.3% (active) in the assay with M14 melanoma.

On to `O=C(NO)c1ccc(Cn2c(=O)n(CCc3ccccc3)c(=O)c3ccccc32)cc1`, for which the growth with NCI-H23 lung was 8.96% (active); in the assay on NCI-H226 lung, 48.1%; with NCI-H322M lung, 43.7%; in the assay on HOP-62 NSCLC it was 31.1%; with NCI-H460 lung, 25.2%; with HOP-92 NSCLC, 66.8%. Also, the growth in the assay on NCI-H522 lung was 29.9%; in the assay on A549/ATCC NSCLC, 33.6%; with 786-0 renal, 45%; in the assay on COLO 205 colon, 4.15% (active); in the assay on DU-145 prostate, 30.5%; with K-562 leukemia it was 35.4%. Also, the growth in the assay with MDA-MB-231 breast is 39%; with RXF 393 renal it was 15.8%; with SF-268 CNS, 46.4%; with SF-295 CNS, 22.1%; in the assay with SF-539 CNS, 12.1%; in the assay on M14 melanoma it was 22.2%.

As for `OCCNC(=S)Nc1ccc(-c2nc(N3C[C@H]4CC[C@@H](C3)O4)c3cccn3n2)cc1`, the growth was 17.4% in the assay on NCI-H23 lung; 0.203% (active) in the assay on NCI-H226 lung; 19.3% in the assay on NCI-H322M lung; -14.3% (active) in the assay on HOP-62 NSCLC; 11% with NCI-H460 lung; -21.2% (active) in the assay with HOP-92 NSCLC. The growth in the assay with NCI-H522 lung was 13.3%; in the assay on A549/ATCC NSCLC, -1.6% (active); with 786-0 renal it was 1.86% (active); in the assay on COLO 205 colon it was -8.64% (active); with DU-145 prostate it was 8.77% (active); in the assay on K-562 leukemia, 19.1%. The growth with MDA-MB-231 breast is 4.21% (active); in the assay on RXF 393 renal it was -31.4% (active); in the assay on SF-268 CNS, 9.25% (active); in the assay with SF-295 CNS it was -34.3% (active); in the assay on SF-539 CNS, -12.2% (active); in the assay with M14 melanoma it was 5.27% (active).

`COc1cc(C(=O)NNC(=O)c2ccc(NC(=O)CCl)cc2)cc(OC)c1OC`: the growth in the assay on NCI-H23 lung was 78.9%; in the assay on NCI-H226 lung it was 95.5%; in the assay with NCI-H322M lung, 88.5%; in the assay with HOP-62 NSCLC, 72.7%; in the assay with NCI-H460 lung, 99.5%; with HOP-92 NSCLC, 99%. In addition, the growth in the assay on NCI-H522 lung is -34.4% (active); in the assay on A549/ATCC NSCLC, 77%; with 786-0 renal it was 95.3%; in the assay with COLO 205 colon, 106%; in the assay with DU-145 prostate, 91%; in the assay with K-562 leukemia, 53.7%. For the same molecule, the growth in the assay on MDA-MB-231 breast is 51.1%; in the assay with RXF 393 renal, 92.9%; in the assay on SF-268 CNS, 76.8%; in the assay on SF-295 CNS it was 93.7%; with SF-539 CNS it was 91.5%; in the assay on M14 melanoma it was 82.6%.

Take `CCc1nc2cc(/C=C/C(=O)NO)ccc2c(=O)n1CCc1ccc(F)cc1`: the growth in the assay with NCI-H23 lung is 1.11% (active); with NCI-H226 lung, 20.3%; in the assay with NCI-H322M lung, 18.6%; with HOP-62 NSCLC it was -11.8% (active); in the assay with NCI-H460 lung, 4.24% (active); in the assay on HOP-92 NSCLC, -4.03% (active). Also, the growth with NCI-H522 lung was 3.72% (active); in the assay on A549/ATCC NSCLC, 7.13% (active); in the assay on 786-0 renal, -23% (active); in the assay with COLO 205 colon, -35.7% (active); in the assay on DU-145 prostate, -5.02% (active); in the assay with K-562 leukemia, 4.68% (active). Besides, the growth is -6.12% (active) in the assay with MDA-MB-231 breast; -29.5% (active) in the assay with RXF 393 renal; 9.29% (active) in the assay with SF-268 CNS; 10.4% in the assay with SF-295 CNS; 4.06% (active) in the assay with SF-539 CNS; 6.79% (active) in the assay on M14 melanoma.

With `CCc1nc2cc(/C=C/C(=O)NO)ccc2c(=O)n1CCc1ccc(OC)cc1`, the growth with NCI-H23 lung was 24.5%; in the assay with NCI-H226 lung, 50%; with NCI-H322M lung it was 29.9%; in the assay on HOP-62 NSCLC, 16.6%; with NCI-H460 lung, 13%; with HOP-92 NSCLC, 22.5%. The growth in the assay with NCI-H522 lung was 15.2%; in the assay with A549/ATCC NSCLC it was 24.1%; with 786-0 renal, 21%; with COLO 205 colon it was -2.84% (active); in the assay on DU-145 prostate, 7.21% (active); in the assay with K-562 leukemia, 8.06% (active). The growth is 16.8% in the assay with MDA-MB-231 breast; -25% (active) in the assay on RXF 393 renal; 26.4% in the assay with SF-268 CNS; 21.3% in the assay on SF-295 CNS; 26.5% in the assay with SF-539 CNS; 16.3% in the assay on M14 melanoma.

In the case of `CCCCCCCCCCCC[n+]1ccccc1`, the growth in the assay with NCI-H23 lung is 8.58% (active); in the assay on NCI-H226 lung it was 24.4%; in the assay on NCI-H322M lung, 55.7%; in the assay with HOP-62 NSCLC it was -8.28% (active); with NCI-H460 lung, 3.69% (active); in the assay with HOP-92 NSCLC it was -24.8% (active). The growth is 1.19% (active) in the assay on NCI-H522 lung; 9.04% (active) with A549/ATCC NSCLC; -16.8% (active) in the assay with 786-0 renal; -74% (active) in the assay on COLO 205 colon; 16% with DU-145 prostate; 6.1% (active) in the assay on K-562 leukemia. Also, the growth was 0.501% (active) in the assay on MALME-3M melanoma; -2.58% (active) in the assay with MDA-MB-231 breast; 11.5% in the assay with SF-268 CNS; -36.5% (active) with SF-295 CNS; -2.41% (active) in the assay on SF-539 CNS; -41.3% (active) in the assay on M14 melanoma.

As for `CCc1nc2cc(/C=C/C(=O)NO)c(F)cc2c(=O)n1CCc1ccccc1`, the growth in the assay with NCI-H23 lung is -5.22% (active); in the assay on NCI-H226 lung, 3.63% (active); with NCI-H322M lung it was 20.5%; in the assay on HOP-62 NSCLC it was -4.23% (active); in the assay with NCI-H460 lung, 3.81% (active); in the assay on HOP-92 NSCLC it was 7.39% (active). Further, the growth is 10.6% in the assay on NCI-H522 lung; -2.46% (active) in the assay on A549/ATCC NSCLC; 0.452% (active) in the assay on 786-0 renal; -33.1% (active) in the assay with COLO 205 colon; 4.01% (active) in the assay on DU-145 prostate; 6.83% (active) in the assay with K-562 leukemia. Further, the growth was 15.5% in the assay on MDA-MB-231 breast; -21.3% (active) with RXF 393 renal; 8.51% (active) in the assay with SF-268 CNS; 13.5% in the assay on SF-295 CNS; 1.7% (active) in the assay with SF-539 CNS; 3.41% (active) in the assay on M14 melanoma.

The values are drawn from PubChem BioAssay (NCI).
